Growth data for seven molecules are collected here from PubChem BioAssay (NCI).

Several values for one entry are separate records, joined by “and”; a condition that tells them apart may be missing. Equal values may be shown once. Compounds without any hit were thinned out: in the full panel of roughly 83,000, 20% have a hit.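 Interpretation: 100, growth as untreated; towards 0, rising growth inhibition; 0, no net growth; 0 to -100, cell death. Compounds scoring below 10 were considered active.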 Activity calls are given as the source filed them.

Experiment in all cases: NCI-60 one-dose screen, 48 h (100 = growth as untreated, 0 = no growth, -100 = all killed)
Common to all, as to details: 10 µM unless noted

Experiment [1] relates to HCT-15 colon.
For experiment [2], the system named is SNB-75 CNS.
Experiment [3] deals with SNB-19 CNS.
The subject of experiment [4] is U251 CNS.
The test system of experiment [5] is PC-3 prostate.
The test system of experiment [6] is SK-MEL-5 melanoma.
Experiment [7] relates to UACC-62 melanoma.
Experiment [8] has as its system LOX IMVI melanoma.
In experiment [9] the test system is SK-MEL-28 melanoma.
The subject of experiment [10] is SK-MEL-2 melanoma.
Experiment [11] concerns EKVX NSCLC.
Experiment [12] concerns SN12C renal.
For experiment [13], the system named is UO-31 renal.
The test system of experiment [14] is TK-10 renal.
In experiment [15] the test system is ACHN renal.
For experiment [16], the system named is CAKI-1 renal.
Experiment [17] deals with A498 renal.
Experiment [18] deals with CCRF-CEM leukemia.
Experiment [19] concerns MOLT-4 leukemia.

For the molecule `CC[C@]1(O)CC2CN(CCc3c([nH]c4ccccc34)C(C(=O)OC)(c3cc4c(cc3OC)N(C=O)[C@H]3[C@@](O)(C(=O)OC)[C@H](OC(C)=O)[C@]5(CC)[C@@H]6C[C@@H]6CN6CC[C@]43[C@@H]65)C2)C1` (stereo partly drawn), the growth was 15.5% (inactive) in [1]; 10.8% (inactive) in experiment [2]; 37.5% (inactive) in experiment [3]; 6.57% (active) in experiment [4]; 17.9% (inactive) in [5]; -49.4% (active) in [6]. Also, the growth in experiment [7] was 37.2% (inactive); in experiment [8] it was 26.6% (inactive); in experiment [9], 69.5% (inactive); in experiment [10], 11.6% (inactive); in experiment [11] it was 43.4% (inactive); in experiment [12], 30.1% (inactive). Further, the growth was 31.1% (inactive) in [13]; 50% (inactive) in [14]; 30.9% (inactive) in experiment [15]; 32.1% (inactive) in experiment [16]; -20% (active) in experiment [17]; 13.6% (inactive) in [18]. Also, in experiment [19], the growth is 13.1% (inactive).

In the case of `OCCN1CCN(CC/C=C2\c3ccccc3Sc3ccc(Cl)cc32)CC1`, the growth was -38.8% (active) and 8.86% (active) in experiment [1]; 60.2% (inactive) and 133% (inactive) in [2]; 58.4% (inactive) and 72.6% (inactive) in experiment [3]; 27.6% (inactive) and 28.6% (inactive) in [4]; 33.6% (inactive) and 39.2% (inactive) in experiment [5]; -83.5% (active) and -91.7% (active) in experiment [6]. Further, the growth in experiment [7] is -93.8% (active) and -68.5% (active); in [8] it was -30.2% (active) and 1.96% (active); in experiment [9], -100% (active) and -78.1% (active); in experiment [10] it was 46.5% (inactive) and -10.9% (active); in experiment [11], 80.8% (inactive) and 60.3% (inactive); in [12], 63% (inactive) and 64.3% (inactive). For the same molecule, the growth in experiment [13] is 39.9% (inactive) and 2.89% (active); in [14] it was 57.7% (inactive); in [15], 58.5% (inactive) and 71.1% (inactive); in experiment [16] it was 53.5% (inactive); in experiment [17], 45.4% (inactive) and 60.5% (inactive); in experiment [19], -52.7% (active) and -10.3% (active).

On to `O=S(=O)(Nc1ccc(F)cc1)c1ccc(-c2cnc(C3CC3)o2)cc1`, for which the growth in experiment [1] was 19.9% (inactive); in experiment [2] it was 0.813% (active); in experiment [3], 29.7% (inactive); in [4], 21% (inactive); in [5], 31.2% (inactive); in [6] it was 25.5% (inactive). The growth in experiment [7] is 27.5% (inactive); in [8], 51.5% (inactive); in experiment [9], 56.2% (inactive); in experiment [10], 12.8% (inactive); in experiment [11] it was 44.4% (inactive); in experiment [12], 35.5% (inactive). The growth in experiment [13] is 36.3% (inactive); in experiment [14], 32.4% (inactive); in [15], 32% (inactive); in [16], 36.3% (inactive); in experiment [17], 14.1% (inactive); in [18] it was 10.5% (inactive). In experiment [19], the growth is 12.7% (inactive).

As for `C=C(C)[C@@H]1CC[C@]2(C(=O)N3CCN(C)CC3)CC[C@]3(C)[C@H](CC[C@@H]4[C@@]5(C)CC(CCCNC(C)=O)(CCCNC(C)=O)[C@H](OC(C)=O)C(C)(C)[C@@H]5CC[C@]43C)[C@@H]12`, the growth is 86.8% (inactive) in experiment [1]; 89.2% (inactive) in experiment [2]; 98.2% (inactive) in experiment [4]; 74.9% (inactive) in experiment [5]; 91.5% (inactive) in [6]; 99.3% (inactive) in [7]. Moreover, the growth in experiment [10] was 112% (inactive); in experiment [11], 96.4% (inactive); in experiment [12] it was 96.5% (inactive); in [13], 80.5% (inactive); in experiment [14] it was 109% (inactive); in [15] it was 101% (inactive). In addition, the growth in experiment [16] is 79.3% (inactive); in experiment [17] it was 109% (inactive); in [18], 91.8% (inactive); in experiment [19], 85.7% (inactive).

`Cc1nc2sc(C(=O)Nc3cccc4ncccc34)c(N)c2cc1C(C)O` (stereo not drawn): the growth in experiment [1] was 64.1% (inactive); in [2], 76.6% (inactive); in [3] it was 67.8% (inactive); in experiment [4] it was 83.4% (inactive); in experiment [5], 72.9% (inactive); in experiment [6], 56.8% (inactive). Also, the growth in experiment [7] is 42.9% (inactive); in experiment [9] it was 67.3% (inactive); in [10], 35.3% (inactive); in experiment [11] it was 88.4% (inactive); in experiment [12] it was 91.8% (inactive); in experiment [13] it was 81.5% (inactive). The growth in experiment [14] is 103% (inactive); in experiment [15], 93.4% (inactive); in experiment [16], 89.7% (inactive); in experiment [17], 48.1% (inactive); in [18], 54.4% (inactive); in [19] it was 64% (inactive).

For the molecule `N#Cc1ccccc1-c1ccc(Cn2c(-c3cscn3)nc3c(Cl)cccc32)cc1`, the growth is 77.9% (inactive) in experiment [1]; 78% (inactive) in experiment [2]; 88.5% (inactive) in experiment [3]; 79.1% (inactive) in experiment [4]; 54.4% (inactive) in [5]; 55.3% (inactive) in [6]. For the same molecule, the growth in [7] was 75% (inactive); in experiment [8], 65.7% (inactive); in experiment [9], 105% (inactive); in experiment [10], 75.9% (inactive); in experiment [11], 76.9% (inactive); in experiment [12], 91.2% (inactive). Moreover, the growth in [13] is 46% (inactive); in experiment [14], 81.4% (inactive); in experiment [15], 80.8% (inactive); in [16], 70.9% (inactive); in experiment [17], 74.8% (inactive); in experiment [18], 65.8% (inactive). Also, in [19], the growth is 48.2% (inactive).

On to `Cc1ccc(-c2nc3nc(-c4ccc(Cl)cc4)nc(N4CCCNCC4)c3o2)cc1`, for which the growth in experiment [1] is -81.5% (active); in experiment [2], -10.4% (active); in experiment [3], -89.7% (active); in experiment [4], -86.9% (active); in [5], -79.8% (active); in [6], 92.8% (inactive). The growth in [7] was 95.6% (inactive); in experiment [8], -83.2% (active); in [9], 108% (inactive); in experiment [10] it was 103% (inactive); in experiment [11], 123% (inactive); in experiment [12], -86% (active). The growth in [13] was -78.7% (active); in experiment [14] it was 29.7% (inactive); in [15] it was -98.9% (active); in [16], -92.3% (active); in [17] it was 95.2% (inactive); in [18], -72.6% (active). In addition, the growth in [19] is -71.2% (active).
